Compound activity as filed in PubChem BioAssay.
Shiga inhibitor = inhibitors of Shiga toxin in Vero cells; inhibition, % at 38.7 µM; Vero cells, Shiga toxin protein synthesis inhibition reporter; hit rate 9.2% among 290,000; AID 2315; in the data active means inhibition mostly above about 28%, no sharp cut-off; inactive means mostly below about 43%; further: 0% is about no effect
NS1 inh = inhibitors of influenza NS1 protein function; hit rate 0.4% among 270,000; Potency, µM (titrated, usually from 46.1 µM), without a hit: at the highest dose activity, positive = more growth; AID 2326; calls by dose curve; further: potency means the concentration at half of the fitted maximal effect; actives are rising curves; nearly all actives have a fitted effect of over 50% in size
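Recovery from NS1-induced slow growth read by OD600 in budding yeast switched to galactose assay medium (pH 6.0, -URA) at 1:100 dilution. Compound 23 nl per well; the matching strain lacking NS1 serves as control.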
AmpC inh no detg = AmpC beta-lactamase inhibition without detergent. P00811. AmpC nitrocefin hydrolysis, absorbance 480 nm, 0.0001% Triton. Potency, µM (titrated, usually from 57.1 µM), inactives show at the top dose activity change, negative = inhibition, most hits filed as inhibitors. hit rate 0.52% among 330,000;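 further: potency means the concentration at half of the fitted maximal effect; plate controls were no compound for no effect and no enzyme for full effect; nearly all actives have a fitted effect of over 20% in size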
Target sequence (P00811 whole entry, looked up): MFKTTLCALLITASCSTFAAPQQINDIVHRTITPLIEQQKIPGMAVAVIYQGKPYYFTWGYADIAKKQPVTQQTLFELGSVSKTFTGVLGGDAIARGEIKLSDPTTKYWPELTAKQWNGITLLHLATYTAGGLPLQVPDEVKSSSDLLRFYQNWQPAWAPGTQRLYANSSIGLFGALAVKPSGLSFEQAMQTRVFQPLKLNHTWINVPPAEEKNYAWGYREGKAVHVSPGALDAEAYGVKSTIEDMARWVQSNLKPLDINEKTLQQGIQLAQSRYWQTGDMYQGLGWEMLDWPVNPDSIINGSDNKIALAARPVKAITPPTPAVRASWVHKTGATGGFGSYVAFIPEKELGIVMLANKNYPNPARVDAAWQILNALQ
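20 mM phosphate pH 7.0 + 0.01% (detergent screen) or 0.0001% Triton X-100; 5.3 nM AmpC reagent; cpd preinc 15 min RT; nitrocefin (800 uM stock) to start; A480 q20 s × 4 min; Activity was normalised to no-enzyme and no-compound control wells.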
Cycloheximide cs = counter-screen hit for Shiga toxin inhibitors, cycloheximide; AID 2314; max response, %; hit rate 12% among 300,000; cell reporter, cycloheximide protein synthesis inhibition counterscreen; in the data active means max response mostly above about 13%, no sharp cut-off; inactive means mostly below about 14%; further: read at 38.3 µM for the half of the compounds with a filed dose; 0% is about no effect
AmpC detergent = inhibitors of E. coli AmpC beta-lactamase with detergent; P00811; AmpC hydrolysis of nitrocefin, absorbance 480 nm, 0.01% Triton; Potency, µM (series often up to 114 µM), for inactives: top-dose activity change, negative = inhibition, actives largely listed as inhibitors; hit rate 0.041% among 370,000;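 further: potency means the concentration at half of the fitted maximal effect; 0% = no-compound wells and -100% = no-enzyme wells; nearly all actives have a fitted effect of over 25% in size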
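20 mM phosphate pH 7.0 + 0.01% (detergent screen) or 0.0001% Triton X-100; 5.3 nM AmpC reagent; cpd preinc 15 min RT; nitrocefin (800 uM stock) to start; A480 q20 s × 4 min; Activity was normalised to no-enzyme and no-compound control wells.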
Numbers without * were called inactive; ? = inconclusive; · = no result shown; [ ] = another dose, or the depositor's remark. This is one part of a sample in which hits are shown more often than they occur. Unless noted, the call rests on the fitted dose curve; in most records, active means well fitted curve in the direction sought with a large enough effect; inconclusive means small, poorly fitted or top-dose-only effect, or another doubt; inactive means no such curve, though single readings can be large; an effect the other way counts as inactive or inconclusive.

SMILES	Shiga inhibitor	NS1 inh	AmpC inh no detg	Cycloheximide cs	AmpC detergent
COc1ccccc1C1=NOC(CN2C(=O)c3ccccc3S2(=O)=O)C1 (stereo unspecified)	146.2*	-1.6%	-23.3%	52.6*	-1.3%
COc1ccc(CCNC(=O)c2c(C)nc3ccccn23)cc1OC	-12.3	-0.6%	1.7%	-2.9	-1.6%
O=C(Cc1cccc2ccccc12)N/N=C/c1ccc2cccc(O)c2n1	17.6	-44.7%	-41.5%	16.4	-3.6%
CC(=O)Nc1ccc(-c2ccc(NC(C)=O)c(O)c2)cc1O	33.0*	0.6%	-47.9%	18.3*	-4.6%
CC(C)(C)C1CCc2onc(C(=O)Nc3ccc4c(c3)OCO4)c2C1 (stereo unspecified)	-8.0	13.6%	-15.4%	-3.2	-8.9%
Cc1cccc(-c2cc3nc4c(c(NCc5ccco5)n3n2)CCCC4)c1	126.5*	-88.7%	24.2%	56.9*	?
Cc1cc(C)cc(NC(=O)CCc2c(C)nn(-c3ccc(N4CCOCC4)nn3)c2C)c1	35.1	1.7%	127.1%	26.1*	0.6%
N#C/C(=C\c1ccc(N2CCOCC2)c([N+](=O)[O-])c1)c1nc2ccccc2[nH]1	13.4	21.9%	-30.0%	12.5*	?
COc1ccc(Br)c(C(=O)NC2CCCC2)c1	-3.8	·	-21.5%[11.4 µM]	4.7	-11.6%
COc1ccc(C(=O)/C=C/c2ccc(N3CCCCC3)c([N+](=O)[O-])c2)cc1	-9.1	26.5%	-28.6%	-2.3	-2.9%
CCCC(=O)Nc1ccc(NC(=O)c2ccccc2Cl)nc1	56.8	-6.8%	-30.6%	40.4*	2.9%
Cc1cc2cc3c(cc2nc1SCC(=O)N1CCOCC1)OCO3	-5.9	1.7%	-5.1%	-5.0	3.0%
O=C(CSc1nnc2ccc3ccccc3n12)N1CCOCC1	31.8*	?	-1.1%	63.3*	-0.7%
O=C(NC(C1CC1)C1CC1)C1CCC(=O)N(CCCN2CCCC2=O)C1 (stereo unspecified)	13.1	-9.5%	-5.1%	16.9*	-1.1%
CCOC(=O)C(C)Sc1nnc2cc(C)c3ccccc3n12 (stereo unspecified)	·	·	·	·	-5.4%
Cc1ccccc1/C=C1\CCCc2ccccc2C1=O	80.2*	-18.3%	-34.0%	44.8*	-0.3%
CC(=O)N1CCN(c2ccc(NCc3ccc(C)s3)cc2)CC1	-5.9	10.2%	121.2%	9.2	-7.6%
Cc1occc1C(=O)NNC(=O)c1ccccc1Br	27.8*	-4.8%	-14.0%	12.5	?
COC(=O)Nc1ccc(NC(C)=O)cc1	-3.4	14.1%	-21.6%	-2.2	-10.7%
Cc1ccc(NC(=O)N2CCC(C(=O)c3ccc(F)cc3)CC2)cc1	13.2	-21.2%	-10.5%	11.2	?
CC12CCC(C(=O)Nc3nc4ccc(Br)cc4s3)(OC1=O)C2(C)C (stereo unspecified)	93.8*	4.1%	66.4%	32.5*	-0.3%
NS(=O)(=O)c1cccc(NC(=O)/C=C/c2cccs2)c1	48.3*	2.0%	-25.3%	30.0*	-2.4%
CCOC(=O)c1ccc(N/C=C/C(=O)c2ccccc2)cc1	53.8*	3.8%	-4.3%	42.9*	-0.9%
CCOc1ccc2ccccc2c1/C=N/NC(=O)c1cc(C)[nH]n1	-4.8	-3.3%	-39.1%	-2.7	-5.2%
O=C(CN1CCCC1)Nc1ccc2c(c1)CCC2	34.8*	·	-13.6%[11.4 µM]	23.5*	-10.9%
SMILES	Shiga inhibitor	NS1 inh	AmpC inh no detg	Cycloheximide cs	AmpC detergent
COc1ccc(NC(=O)/C(Cl)=C(/Cl)S(=O)(=O)Cc2ccc(C)cc2)cn1	17.3	-231.1%	-10.7%	12.8	?
O=C1S/C(=C\c2cccs2)C(=O)N1c1ccc(O)cc1	62.5*	-0.1%	-55.0%	38.0*	-1.5%
CC(=O)Nc1nc2ncc(C=O)nc2c(=O)[nH]1	·	-5.6%	·	·	·
CN(Cc1ccccc1)S(=O)(=O)c1ccc(Cl)c(C(=O)OCC(N)=O)c1	36.8*	-9.2%	16.3%	19.9*	-10.0%
COc1ccc2c(c1)CCc1cc(C(=O)O)sc1-2	-2.9	-7.1%	-18.2%	6.2	-0.6%
O=C(NC(=S)Nc1ccc(N2CCOCC2)cc1)c1ccccc1	41.7	·	24.0%	15.6	-12.6%
O=C(Nc1sc2c(c1C(=O)NCC1CCCO1)CCCC2)c1cccs1 (stereo unspecified)	-6.4	1.4%	-8.1%	-1.1	?
COc1cccc(N=c2oc3cc(O)ccc3cc2C(=O)NCC2CCCO2)c1 (stereo unspecified)	65.3	3.8%	14.1%	12.8*	-6.5%
CCOC(=O)C(C(=O)Nc1ccccc1C)C1CCCCC1 (stereo unspecified)	5.4	3.0%	-11.2%	-4.4	-9.4%
CS(=O)(=O)c1ccc(Cl)c(NC(=O)CSc2nnc(C3CC3)n2C2CC2)c1	·	·	3.1%	·	2.5%
COc1ccc(NC(=S)NC2CCCCCC2)c(OC)c1	47.7*	-11.4%	-19.4%	-10.4	3.7%
Nc1ccc(C(=O)Nc2nccs2)cc1	125.3*	-0.1%	-17.5%	33.2*	-4.8%
COC(=O)c1ccc(NC(=O)CCOc2ccccc2)cc1	37.0	-9.8%	-18.2%	22.3*	5.4%
CC(=C/c1ccccc1)/C=N/NC(=O)c1cnccn1	50.6*	-10.6%	-3.9%	29.9*	-11.5%
CC12CN3CCN(CC(C3)C1O)C2 (stereo unspecified)	-14.8	3.7%	4.0%	3.4	7.6%
Cc1ccc(Cl)cc1NC(=O)Cn1c(=O)n(CCCS(=O)(=O)C2CCCCC2)c(=O)c2ccccc21	·	·	·	·	-4.8%
CCC1C(=O)N=C(SCC(=O)NC2CCCCC2)NC1=O (stereo unspecified)	8.7	6.9%	-7.2%	7.2	-2.4%
CCOc1ccc(C(=O)Nc2ccc(-c3cc4ccccc4oc3=O)cc2)cc1Br	·	·	·	·	2.5%
Cc1ccccc1NS(=O)(=O)c1cc(C(=O)NCCSC2CCCCC2)ccc1C	20.6	?	1.26µM*	1.7	-3.0%
COC(=O)c1cc2c(cc1N)OCCO2	25.8	0.4%	-12.3%	25.4*	3.9%
COc1ccc2[nH]c(=O)c(CN(C(=O)c3cccc(Cl)c3)c3cccc(C)c3)cc2c1	·	·	·	·	17.3%
O=C(Nc1nnc(SCC(=O)N2CCCc3ccccc32)s1)c1ccc2ccccc2c1	58.1*	?	-17.7%	37.3*	5.4%
Cc1ccc(CNc2nc3ccccc3n2C)cc1	27.2	-9.2%	-22.3%	22.9*	-8.9%
COc1ccc(S(=O)(=O)N2CCCCC2)cc1NC(=O)c1ccc2ccccc2n1	-6.6	19.4%	-30.5%	13.6	-14.3%
O=c1cc(-c2ccc(Cl)cc2)[nH]c2ccccc12	21.4	-5.9%	-15.5%	1.5	-6.5%
SMILES	Shiga inhibitor	NS1 inh	AmpC inh no detg	Cycloheximide cs	AmpC detergent
Cc1ccc(NC(=O)c2ccc(OC(=O)CCN3C(=O)c4ccccc4C3=O)cc2)cc1	72.3*	1.3%	-11.9%	36.7*	-12.9%
Cc1cc(C(=O)CSc2nncs2)c(C)n1-c1c(C)n(C)n(-c2ccccc2)c1=O	-10.9	-6.5%	-1.4%	3.5	-14.1%
Cc1cc(C)c(C(=O)COc2cccnc2[N+](=O)[O-])cc1C	-11.1	-24.9%	-14.2%	5.1	2.0%
Cc1nn(CCCC(=O)NCCc2ccc(Cl)cc2)c(=O)c2c1sc1ccccc12	·	·	·	·	-0.8%
CC(C)(C)C(=O)OCc1cn(-c2ccccc2)nn1	59.4*	-15.3%	-10.0%	30.4*	1.5%
Cc1ccc(C[C@@H](NS(=O)(=O)c2ccc(C(=O)O)cc2)C(=O)O)cc1	-10.6	·	-12.9%	-4.9	-5.5%
